The values that follow come from PubChem BioAssay AID504850 (National Center for Advancing Translational Sciences (NCATS), 2011).

Each structure is given as a SMILES string. The whole screen tested about 2,300 compounds, of which about 1,200 (52%) were called active. Roughly 34% stayed inconclusive and do not appear here. Calls come from the whole dose curve; as a rule, active = well fitted inhibition curve with a large enough effect; inconclusive = small, poorly fitted or top-dose-only effect, or effect the other way; inactive = no such curve, though single readings can be large or run the other way. The set was probably picked from earlier hits. Some of the results follow.
Potency is the fitted concentration of half-maximal effect.

The nature of this experiment: Confirmation screen for delayed death inhibitors of the malarial parasite plastid, 48 hour incubation. Note: nearly all actives have a fitted effect of over 65% in size. Conditions: P. falciparum-infected erythrocytes, luciferase growth; series mostly up to 28.7 µM. The method in brief:
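Single-generation (48 h, 37 C) exposure of integrated firefly luciferase-reporter P. falciparum in red cells, 0.1% parasitemia at 2% hematocrit, Albumax-supplemented RPMI. Falling luciferase signal marks parasite growth inhibition.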
Take `NC(=O)c1ccc(NC(=O)C#Cc2ccccc2)cc1`: the Potency is 5.01 µM (active).
`CCO[C@H]1OC(C(=O)N2CCN(Cc3ccccc3)CC2)=C[C@@H](c2ccc(C(F)(F)F)cc2)[C@@H]1CCCO`: the Potency is 4.47 µM (active).
Turning to `COc1ccc(NC(=O)c2cccc(NC(=O)c3ccccc3)c2)c(OC)c1`, the Potency was 11.2 µM (active).
In the case of `C=CCNC(=O)c1oc2ccc(S(=O)(=O)N3CCCCC3)cc2c1C` it was 14.1 µM (active).
Regarding `COc1ccc(-c2cc(C(=O)Nc3cc(C)n(Cc4ccc(Cl)cc4)n3)no2)cc1OC`, the Potency is 0.355 µM (active).
In the case of `CCc1ccc(/C=C/c2c[nH]c3ccccc23)[n+](CC)c1` it was 0.126 µM (active); in that of `O=C(CCl)NCCN1C(=O)S/C(=C\c2cccnc2)C1=O`, 7.94 µM (active).
In the case of `CSc1c[n+]2c(n1C)CCC2` it was “inactive”; in that of `C=CCNC(=O)c1onc(CSc2cccc(Cl)c2)c1C(=O)O`, “inactive”; in that of `N#C/C(=C\c1ccc(-c2ccc(C(=O)O)cc2)o1)C(=O)Nc1ccc(F)cc1`, 14.1 µM (active).
In the case of `CCOc1ccc2c(c1)sc(N)[n+]2Cc1cc(C)cc2cccnc12` it was 5.62 µM (active); in that of `COc1cc(C(=O)Nc2ccc(Nc3ccccc3)cc2)cc(OC)c1OC`, 11.2 µM (active); in that of `COc1ccc(Cn2c(-c3ccc(Br)cc3)c[n+]3ccccc23)cc1`, 1.26 µM (active).
Consider `CC(C)NC(=O)c1onc(CSc2ccc(C(C)C)cc2)c1C(=O)O`, for which the Potency entry was “inactive”.
In the case of `O=C(O)CCCCCNc1nc(-c2ccccc2)nc2ccccc12` it was 12.6 µM (active); in that of `COC(=O)[C@@]12CCCN1[C@H](c1ccc(-c3cccc(Cl)c3)c(OC)c1)[C@H]1C(=O)N(C)C(=O)[C@H]12`, 2.82 µM (active); in that of `Cc1ccc(C(=O)NCCn2ccc3ccccc32)cc1[N+](=O)[O-]`, “inactive”.
Turning to `CC(C)(C)Nc1nc(Cl)nc(NC2CCCCC2)n1`, the Potency was 14.1 µM (active).
In the case of `O=C(Nc1cccc([N+](=O)[O-])c1)c1ccc2nsnc2c1` it was “inactive”.
In the case of `CC(=O)Nc1sc(C)c(C)c1C(=O)OCC(=O)N(CC(C)C)C1CCS(=O)(=O)C1` (configuration not stated) it was 12.6 µM (active); in that of `O=C(COc1ccccc1)Nc1nnc(-c2ccc(F)cc2)o1`, “inactive”; in that of `O=C(CSc1ccc(-c2cccnc2)nn1)Nc1ccccc1C(F)(F)F`, “inactive”.
In the case of `O=C(N[C@@H](Cc1ccccc1)C(=O)CCl)OCc1ccccc1` it was “inactive”.
As for `Cc1ccc(S(=O)(=O)N(Cc2ccccc2)c2ccccc2C(=O)Nc2ccccc2C(=O)NCc2ccco2)cc1`, the Potency is 2.51 µM (active).
In the case of `Cc1ccccc1NC(=O)CCCn1nc(C)c2c(C)n(-c3ccccc3)nc2c1=O` it was 10 µM (active); in that of `CC1CCN(c2ccc3nnc(CCC(=O)N4CCN(c5ccccc5F)CC4)n3n2)CC1`, 10 µM (active).
In the case of `CCCN(CCC)CCNC(=O)C1c2ccccc2C(=O)N2CCc3ccccc3C12` (configuration not stated) it was “inactive”.
